Active and inactive are the calls of the source.

From PubChem BioAssay come the findings set out here.

The subject of assay [1] is Plasmodium falciparum Sir2 (PF13_0152, Sir2A). Description: Plasmodium falciparum Sir2A binding compounds – biochemical, small-molecule microarray, 635 nm fluorescence, primary screen (AID 1098).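 Also: score merges spot fluorescence intensity with its signal-to-noise ratio.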 The settings on record: fluorescence 635 nm, higher = more signal.
Assay [2] is described as follows: probe aDKK1 binding to arrayed compounds – biochemical, biotinylated probe, 635/667 nm fluorescence, primary screen (AID 1099).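 Also: score merges 667nm spot fluorescence with signal to noise across triplicate slides; reference of the scale not given here.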 The settings on record: small-molecule microarray, higher = more signal.
Assay [3] is described as follows: probe aCHRDL2 binding to arrayed compounds – biochemical, biotinylated probe, 635/667 nm fluorescence, primary screen (AID 1100). The settings on record: small-molecule microarray, higher = more signal.
Assay [4] is described as follows: change in splice reporter luminescence, either direction, cell-based, HEK293, spliceosome inhibition project, primary screen (AID 1101).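 Also: HEK293 cells carrying a splicing-competent luciferase reporter gene; test concentration not given here.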 The settings on record: HEK293 splicing luciferase reporter, 24 h, higher = more signal, called active from +8 up or from −8 down. (In a reporter assay the amount or activity of a reporter protein is the signal.)
Assay [5] deals with Fibroblast growth factor 10 (Homo sapiens) (UniProt O15520). As to the kind of experiment: compounds binding fibroblast growth factor 10 – biochemical, small-molecule microarray, 635 nm fluorescence, primary screen (AID 1102). The settings on record: FGF10 binding, fluorescence 635 nm, higher = more signal.
Chain of Fibroblast growth factor 10 (Homo sapiens) (O15520 whole entry, looked up): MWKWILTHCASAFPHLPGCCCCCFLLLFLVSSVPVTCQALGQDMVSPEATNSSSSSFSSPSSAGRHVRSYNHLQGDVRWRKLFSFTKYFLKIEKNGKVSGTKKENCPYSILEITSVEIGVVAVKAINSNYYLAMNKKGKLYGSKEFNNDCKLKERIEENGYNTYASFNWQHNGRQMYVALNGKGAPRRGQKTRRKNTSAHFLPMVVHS
Assay [6] concerns glycogen synthase kinase-3 (GSK3A per assay name; protocol says GSK3B). As to the kind of experiment: compounds binding glycogen synthase kinase-3 – biochemical, small-molecule microarray, 635 nm fluorescence, GSK3A, primary screen (AID 1103). Also: the record names both GSK3A and GSK3B. The settings on record: fluorescence 635 nm, higher = more signal.
For assay [7], the target named is Epidermal growth factor receptor (Homo sapiens) (UniProt P00533). As to the kind of experiment: compounds binding epidermal growth factor receptor – biochemical, small-molecule microarray, 635 nm fluorescence, primary screen (AID 1104).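 Also: score merges 667 nm emission intensity with spot signal to noise over triplicate slides.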 Conditions: EGFR binding, higher = more signal.
Chain of Epidermal growth factor receptor (Homo sapiens) (P00533 whole entry, looked up): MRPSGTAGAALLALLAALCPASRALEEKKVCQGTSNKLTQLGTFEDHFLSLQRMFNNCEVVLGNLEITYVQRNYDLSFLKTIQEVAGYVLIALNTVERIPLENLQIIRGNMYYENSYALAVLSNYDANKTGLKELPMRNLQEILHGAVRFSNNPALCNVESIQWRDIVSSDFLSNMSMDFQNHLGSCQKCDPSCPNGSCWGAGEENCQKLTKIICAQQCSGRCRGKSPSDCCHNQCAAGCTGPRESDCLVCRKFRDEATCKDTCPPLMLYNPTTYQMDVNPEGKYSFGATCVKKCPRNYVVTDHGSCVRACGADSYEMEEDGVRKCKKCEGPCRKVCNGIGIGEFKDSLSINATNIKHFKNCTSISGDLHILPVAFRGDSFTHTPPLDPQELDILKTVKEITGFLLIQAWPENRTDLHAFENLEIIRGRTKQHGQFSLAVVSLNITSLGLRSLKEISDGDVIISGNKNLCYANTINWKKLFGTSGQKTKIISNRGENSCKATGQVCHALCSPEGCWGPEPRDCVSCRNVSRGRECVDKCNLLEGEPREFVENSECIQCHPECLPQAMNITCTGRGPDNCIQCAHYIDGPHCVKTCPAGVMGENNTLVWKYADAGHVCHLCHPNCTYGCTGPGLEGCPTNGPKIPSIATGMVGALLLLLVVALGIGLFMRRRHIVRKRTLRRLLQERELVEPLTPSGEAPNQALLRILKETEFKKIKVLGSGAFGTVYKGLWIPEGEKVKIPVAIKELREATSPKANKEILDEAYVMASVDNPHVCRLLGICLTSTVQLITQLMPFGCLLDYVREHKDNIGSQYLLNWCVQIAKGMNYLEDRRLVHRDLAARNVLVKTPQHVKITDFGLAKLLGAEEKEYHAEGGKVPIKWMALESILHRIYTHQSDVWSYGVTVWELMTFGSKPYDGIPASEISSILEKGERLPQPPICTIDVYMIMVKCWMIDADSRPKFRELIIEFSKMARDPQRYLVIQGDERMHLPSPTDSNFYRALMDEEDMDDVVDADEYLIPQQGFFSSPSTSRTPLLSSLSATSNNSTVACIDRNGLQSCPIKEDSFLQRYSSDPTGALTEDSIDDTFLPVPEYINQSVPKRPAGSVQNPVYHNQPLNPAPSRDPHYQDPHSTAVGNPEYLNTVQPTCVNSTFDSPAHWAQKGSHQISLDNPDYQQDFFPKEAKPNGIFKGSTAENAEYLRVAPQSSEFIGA
The target in assay [8] is Follistatin-related protein 3 (Homo sapiens) (UniProt O95633). Description: compounds binding follistatin-related protein 3 – biochemical, small-molecule microarray, 635 nm fluorescence, primary screen (AID 1105).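 Also: score merges emission near 667 nm and signal to noise per printed spot across three slides.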 Conditions: FSTL3 binding, higher = more signal.
Chain of Follistatin-related protein 3 (Homo sapiens) (O95633 whole entry, looked up): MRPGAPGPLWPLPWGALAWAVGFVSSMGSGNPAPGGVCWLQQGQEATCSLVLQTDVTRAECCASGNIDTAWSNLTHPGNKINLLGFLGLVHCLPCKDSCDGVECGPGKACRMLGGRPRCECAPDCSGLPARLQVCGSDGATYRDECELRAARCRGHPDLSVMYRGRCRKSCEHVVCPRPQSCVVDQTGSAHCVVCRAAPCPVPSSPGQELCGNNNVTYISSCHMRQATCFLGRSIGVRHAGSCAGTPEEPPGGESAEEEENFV
Assay [9] concerns the target Dickkopf-related protein 1 (Homo sapiens) (UniProt O94907). Description: small molecules binding DKK1 protein – biochemical, small-molecule microarray, 635 nm fluorescence scan, primary screen (AID 1106).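 Also: score merges emission near 667 nm with signal to noise over three replicate slides.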 Conditions: higher = more signal.
Assay [10] relates to Inhibin beta A chain (activin A). Description: small molecules binding activin A – biochemical, small-molecule microarray, 635 nm fluorescence scan, primary screen (AID 1107).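 Also: mouse activin A protein probed at 4.33 µg/mL on printed slides; score merges bound-protein fluorescence near 667 nm with spot signal-to-noise.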 Conditions: INHBA, higher = more signal.

Chain of Dickkopf-related protein 1 (Homo sapiens) (O94907 whole entry, looked up): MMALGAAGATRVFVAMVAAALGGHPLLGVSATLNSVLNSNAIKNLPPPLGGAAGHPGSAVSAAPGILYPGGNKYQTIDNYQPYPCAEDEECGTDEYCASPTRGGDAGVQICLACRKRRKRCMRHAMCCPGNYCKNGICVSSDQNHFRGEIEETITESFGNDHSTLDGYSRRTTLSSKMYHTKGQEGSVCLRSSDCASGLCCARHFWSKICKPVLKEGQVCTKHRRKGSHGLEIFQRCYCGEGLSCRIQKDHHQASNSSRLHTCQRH

As for `CC1(C)OC[C@@]23C=C(Br)[C@@H](C[C@H]12)[C@@]1(CO1)C3=O`, the composite z-score in assay [1] was 0.0908; in assay [2] it was -0.123; in [3], -0.567; in assay [5] it was 0.447; in [6], 0.691; in assay [7] it was 0.376. Besides, the composite z-score is 0.564 in [8], 0.356 in assay [9] and 0.174 in [10]. In addition, the z-score in assay [4] is 0.0884 (inactive).
Regarding `Cc1ccc(S[C@]2(C(=O)NCCN3CCOCC3)CC(=O)N(C3CCCCC3)[C@@H]2c2ccc(CO)cc2I)cc1`, the composite z-score in [1] was 0.567; in [2], -0.69; in [3], -0.13; in [5] it was 1.29; in assay [6], 1.19; in [7], 0.0803. Also, the composite z-score in assay [8] was 1.19; in [9] it was -0.0675; in [10] it was 0.714. The z-score in [4] is -0.341 (inactive).
On to `CN(C)C(=O)[C@]1(Cc2ccccc2CN=[N+]=[N-])N=C(c2ccc(OCCCO)cc2)O[C@@H]1c1ccccc1N=[N+]=[N-]`, for which the composite z-score in assay [1] is 1.18; in assay [2] it was 0.805; in assay [3] it was 0.884; in assay [5] it was 0.939; in [6], 0.631; in assay [7], -0.205. Also, the composite z-score in [8] is 0.264; in assay [9] it was -0.0994; in [10] it was 0.814. Also, the z-score in assay [4] is -1.27 (inactive).
Regarding `CCCC=C(CCC)[C@@H](NC(=O)c1ccco1)c1ccc(C(=O)OC)cc1`, the composite z-score in assay [1] came to 0.851; in assay [2], 0.241; in [3], 1.01; in [5] it was 1.08; in assay [6], 1.3; in assay [7] it was 0.0415. Besides, the composite z-score is 0.938 in assay [8], -0.18 in [9] and 0.46 in assay [10]. In [4], the z-score was -0.545 (inactive).
For the compound `CC#CCO[Si](C#CCCCCCC)(C(C)C)C(C)C`, the composite z-score in assay [1] was 1.5; in assay [2] it was -0.32; in [3], 1.21; in [5] it was -2.46; in [6], -0.719; in assay [7], -2.07. For the same compound, the composite z-score was -2.09 in assay [8], -3.48 in assay [9] and -2.74 in assay [10]. In [4], the z-score was 0.176 (inactive).
For the compound `C=C(COC)/C(=C/C[C@H](OC(=O)c1ccncc1)c1ccc(OCCO)cc1)c1cc(C(=O)OC)ccc1OC`, the composite z-score in [1] is 0.674; in assay [2], 0.17; in assay [3], 0.118; in assay [5] it was 1.47; in assay [6], 0.32; in assay [7] it was -0.0503. Besides, the composite z-score in assay [8] amounted to 0.967; in assay [9], 0.8; in assay [10], 1.04. For the same compound, the z-score in assay [4] is -0.767 (inactive).
Regarding `Cc1ccc(S[C@]2(C(=O)NCC(F)(F)F)CC(=O)N(C3CCCCC3)[C@@H]2c2ccc(CO)cc2)cc1`, the composite z-score in assay [1] is 1.58; in assay [2], 0.433; in assay [3], 0.83; in assay [5], 0.162; in assay [6] it was -0.374; in assay [7] it was -0.235. The composite z-score in assay [8] is -0.517; in assay [9], -1.09; in assay [10], -0.0076. Also, the z-score in assay [4] was 0.113 (inactive).
Turning to `COCCOC(=O)N1C(=O)[C@@]2(c3cc(C#CC4(O)CCCCCC4)ccc31)[C@H](c1ccccc1OCCO)N1[C@H](c3ccccc3)[C@H](c3ccccc3)OC(=O)[C@H]1[C@@H]2C(=O)N1CCCCCCC1`, the composite z-score in [1] turned out to be 1.56; in [2], 2.22; in [3] it was 1.43; in assay [5], 0.846; in assay [6] it was 0.502; in assay [7], 0.638. Also, the values for the composite z-score in assay [8], in assay [9] and in assay [10] were 1.5, 1.09 and 1.71, respectively. Further, in [4], the z-score was -0.901 (inactive).
Consider `COc1cc2c(cc1O)C(C1CC1)N(Cc1ccc([N+](=O)[O-])o1)CC2` (stereo not given), for which the composite z-score amounted to 1.53 in assay [1]; 0.158 in assay [2]; 0.391 in assay [3]; 0.839 in [5]; 0.812 in assay [6]; 0.117 in assay [7]. The composite z-score is 0.228 in assay [8], -0.327 in [9] and 0.822 in assay [10]. The z-score in [4] is -0.28 (inactive).
Consider `C=C(C(=O)CC[C@@H](OC(C)=O)c1cccc(OCCO)c1)C(C)C`, for which the composite z-score in assay [1] was 1.24; in assay [2], -0.136; in assay [3], 0.114; in assay [5], 0.0186; in [6], -0.664; in [7], -0.649. The composite z-score in assay [8] was -0.0718; in [9], -0.375; in assay [10], 1.35. The z-score in assay [4] is 2.37 (inactive).
